# According to the supplement of paper PMC12636033:
# ± gives the standard deviation of the averaged measurements. Over roughly 33,000 sequences, “E-score (rank enrichment, -0.5 to 0.5)” has its median near -0.0043; the highest 2% begin near 0.24. Only a selection was taken, and the highest values are over-represented in it overall.
# Tested on: 2Sp-muMax20 (muMax20 with two 2,6-bis(methyl)pyridine Cys staples)
# Test: PBM 8-mer E-score (E-score (rank enrichment, -0.5 to 0.5)); higher = stronger preferential binding
# Protocol: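 Protein binding microarray (universal PBM chip covering all 10-mers in fixed probe flanks) with chemically synthesized human Max(13-93) bHLH-LZ analogs (not full-length Max) bearing noncanonical residues (hArg, Tha, Aib, Nle at 65) and aromatic Cys staples. Read-out per 8-mer (and its reverse complement): E-score (rank-based enrichment, -0.5 to 0.5) and Z-score of median probe intensity.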
row,Sequence,PBM 8-mer E-score
1,ATACTGAC,0.0362 ± 0.0098
2,AGCTGTGG,-0.0756 ± 0.04
3,ACATAGCT,-0.143 ± 0.0071
4,TTATTGAA,0.3 ± 0.049
5,ATGGTATA,0.238 ± 0.028
6,ACGCCTTC,-0.0956 ± 0.053
7,TCGTGAAA,-0.115 ± 0.084
8,CCACAGCA,0.0663 ± 0.031
9,AAGCGGCA,-0.0432 ± 0.047
10,ATAACTAA,0.174 ± 0.018
11,AATAACAC,0.134 ± 0.04
12,GGATTGCC,-0.202 ± 0.012
13,GGTAAACC,-0.203 ± 0.077
14,ACTCCCCT,0.182 ± 0.027
15,CAATTGGG,0.136 ± 0.037
16,AAAATATG,0.114 ± 0.021
17,AGTCATAA,0.037 ± 0.035
18,GTATCAGA,-0.0699 ± 0.043
19,CCGTCGAG,-0.0626 ± 0.0034
20,AGGACAAT,0.0666 ± 0.068
21,GCTAAGTA,0.034 ± 0.091
22,GAGCCAGA,-0.216 ± 0.14
23,GACTCTAC,-0.0372 ± 0.069
24,TACGTGGA,0.0461 ± 0.0044
25,CTATACTA,0.113 ± 0.12

row,Sequence,PBM 8-mer E-score
1,AACTATAC,0.114 ± 0.06
2,ATATAAAG,0.21 ± 0.017
3,AAATACGC,0.236 ± 0.058
4,AAGAAGCT,-0.12 ± 0.0019
5,CGACATGC,0.0468 ± 0.0062
6,CACAATAA,0.0537 ± 0.028
7,ATTCTCAC,0.0448 ± 0.078
8,AATAATGA,0.238 ± 0.017
9,AATCCAGA,0.124 ± 0.08
10,ACGTGCAC,0.273 ± 0.051
11,ATATGATG,0.181 ± 0.031
12,CACCGCGG,-0.121 ± 0.021
13,AATATAAC,0.203 ± 0.11
14,GTATTGGA,0.0561 ± 0.061
15,AGTGCAAG,0.0261 ± 0.015
16,ATTTGGCA,-0.0164 ± 0.011
17,ATATATGG,0.285 ± 0.018
18,GTATATTA,0.243 ± 0.0031
19,GTTATAGA,0.175 ± 0.05
20,ATGGGGTA,0.239 ± 0.05
21,ATTATACA,0.0914 ± 0.033
22,TATCCGCA,0.0196 ± 0.089
23,GCACGTGA,0.29 ± 0.034
24,GTACCCGA,-0.187 ± 0.12
25,ATTAATTA,0.312 ± 0.065

row,Sequence,PBM 8-mer E-score
1,TCCCTTCA,0.107 ± 0.057
2,GCCCGCCC,0.16 ± 0.039
3,GCTGATTA,0.273 ± 0.011
4,CTAACATC,0.0136 ± 0.022
5,TCACGTAA,-0.0172 ± 0.028
6,GTTTACGA,0.242 ± 0.027
7,GGCTTGTA,0.22 ± 0.043
8,CGGGGACA,-0.0692 ± 0.1
9,CTTCTACA,-0.0255 ± 0.032
10,ACATACAC,0.0759 ± 0.032
11,AAACATGT,0.287 ± 0.008
12,CACAACGG,-0.145 ± 0.066
13,CTACGTAA,0.0719 ± 0.058
14,GCGAGGTA,-0.144 ± 0.19
15,CCCCCACA,-0.205 ± 0.084
16,AAATATTA,0.28 ± 0.067
17,TAGCATGA,0.237 ± 0.075
18,GCCGCAGA,-0.0428 ± 0.041
19,AAAACATT,0.0666 ± 0.088
20,ATACGTAT,0.339 ± 0.022
21,CCTGAAGC,-0.0531 ± 0.025
22,GCATGATA,0.226 ± 0.0026
23,ACAGGCCC,-0.0606 ± 0.0054
24,ATACATTG,0.106 ± 0.029
25,AAATGCTG,0.0946 ± 0.018

row,Sequence,PBM 8-mer E-score
1,GAGCTATC,0.0105 ± 0.011
2,CACGTGCG,0.4142 ± 0.0019
3,AAGCTTAA,-0.0812 ± 0.033
4,GAGGCCTA,-0.184 ± 0.066
5,AAGGTATG,0.149 ± 0.056
6,AACACGTG,0.4615 ± 0.0029
7,ACGCTTCA,0.0519 ± 0.091
8,ATATATGC,0.251 ± 0.052
9,AAGGGGGG,-0.275 ± 0.053
10,GGTTGGCA,-0.0827 ± 0.032
11,CCGTGGGC,-0.2115 ± 0.0018
12,ACCGCCCT,-0.0858 ± 0.06
13,CAATATGG,0.244 ± 0.044
14,GATGTTTA,0.0541 ± 0.02
15,GTATGATA,0.342 ± 0.008
16,CTAATTAC,0.108 ± 0.024
17,GCTTGTCA,-0.15 ± 0.028
18,AATTTATA,0.27046 ± 0.00013
19,ATAAAAAT,0.16 ± 0.044
20,GCGATCGC,0.241 ± 0.049
21,CTCGGGTA,-0.193 ± 0.024
22,GACCCACC,0.106 ± 0.043
23,ACATATCG,0.115 ± 0.042
24,CGCCCACC,0.274 ± 0.055
25,GACGTGAC,0.0337 ± 0.019

row,Sequence,PBM 8-mer E-score
1,CACAAGGG,-0.0596 ± 0.022
2,GCCCCAAC,0.267 ± 0.013
3,ATCCAGGC,-0.01 ± 0.042
4,ATTAATAG,0.197 ± 0.079
5,CGTCCGCA,-0.0773 ± 0.074
6,AGACCAAC,-0.0312 ± 0.013
7,AACAGTAC,0.0773 ± 0.0098
8,CCGTTCAA,0.137 ± 0.026
9,ATATACTC,0.0166 ± 0.11
10,GACTAGTA,0.223 ± 0.033
11,CTACGACA,-0.0631 ± 0.043
12,TAAGACGA,0.118 ± 0.035
13,CTTAATGA,0.0929 ± 0.029
14,TCCCATAA,0.0959 ± 0.053
15,GTATATAC,0.0149 ± 0.075
16,AGAGGGAG,0.112 ± 0.027
17,GCCGAAGA,-0.0625 ± 0.053
18,CGTACACG,0.134 ± 0.035
19,ATATTGCG,0.117 ± 0.029
20,CCCGCCAG,-0.131 ± 0.01
21,CGGATAGC,-0.0994 ± 0.018
22,TGTATAAA,0.254 ± 0.018
23,CGAGGTTC,-0.105 ± 0.037
24,CACAAATC,0.052 ± 0.071
25,CACTCAGG,0.00926 ± 0.0019

row,Sequence,PBM 8-mer E-score
1,GTTGATTA,0.25 ± 0.057
2,ACCTCGGA,-0.233 ± 0.0065
3,GTCGGCAC,-0.0877 ± 0.06
4,ACCCCTCC,0.246 ± 0.0062
5,ATCTTATC,0.0505 ± 0.042
6,AGGGGTTA,0.124 ± 0.052
7,GCTTACGA,0.0276 ± 0.057
8,ATAAGGAA,-0.0884 ± 0.043
9,AAAAATCG,-0.00934 ± 0.012
10,GACGAGCA,0.0874 ± 0.014
11,TGCCCCCA,-0.0389 ± 0.018
12,CTGATACA,-0.0277 ± 0.11
13,GGCCTAGA,-0.101 ± 0.039
14,CTTATATA,0.166 ± 0.073
15,AATATGGA,0.104 ± 0.011
16,GAGCTGAA,0.0148 ± 0.13
17,CTGTCATA,0.179 ± 0.043
18,AATATACA,0.272 ± 0.012
19,ATTAAGGC,0.0884 ± 0.038
20,ATAATTTG,0.183 ± 0.083
21,ATATTTTA,0.245 ± 0.02
22,TCCGATAA,-0.23 ± 0.14
23,ACACAAAG,0.206 ± 0.045
24,CTCCCCCA,-0.103 ± 0.12
25,CTGCTCGC,-0.104 ± 0.0046

row,Sequence,PBM 8-mer E-score
1,CCGGGCTA,-0.277 ± 0.0046
2,CTGGTAGC,-0.131 ± 0.011
3,TCGTACAA,0.1 ± 0.042
4,ATAACTTG,0.241 ± 0.012
5,CCACAACA,-0.0195 ± 0.008
6,ATAGCATG,0.258 ± 0.037
7,TGTACACA,0.283 ± 0.012
8,CCCCATAA,0.254 ± 0.037
9,ACGAGCCG,-0.0923 ± 0.041
10,ATGCGTAG,0.259 ± 0.071
11,TTCTAAAA,-0.19 ± 0.05
12,AGGCGGGA,0.0612 ± 0.085
13,AATAGTCA,0.109 ± 0.0063
14,CCGGATCA,-0.0752 ± 0.094
15,AAATATAC,0.087005 ± 2.1e-05
16,ACTATTAG,-0.00553 ± 0.16
17,GTAATTAC,0.177 ± 0.0081
18,CTTGCGCC,-0.148 ± 0.036
19,AGCCTCTG,-0.079 ± 0.05
20,CTCCTGCC,0.0184 ± 0.066
21,ATTACCCG,-0.0469 ± 0.081
22,TACATATA,0.262 ± 0.09
